A short description of experiment [1]: A CellTox Green Cytotoxicity Assay to monitor cytotoxicity in HEK293 cells - 32 hour (AID 1224881). Note: nearly all actives have a fitted effect of over 40% in size. The essentials:
(§1)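 Seeding of HEK293 cells together with cytotoxicity dye preceded a 5 h incubation at 37 C/5% CO2. Test compounds in DMSO were then added and fluorescence monitored across 40 h.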

Experiment [2] can be described thus: A CellTox Green Cytotoxicity Assay to monitor cytotoxicity in HepG2 cells - 0 hour (AID 1224882). Note: nearly all actives have a fitted effect of over 35% in size. A digest of the protocol:
(§2)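 Nonlytic assay: viable cells exclude the dye, so fluorescence scales with cell death. HepG2 at 600 cells/well, compounds added after 5 h, signal read across 40 h.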

The nature of experiment [3]: A CellTox Green Cytotoxicity Assay to monitor cytotoxicity in HepG2 cells - 32 hour (AID 1224883). Note: nearly all actives have a fitted effect of over 50% in size. A digest of the protocol:
as §2

A short description of experiment [4]: A CellTox Green Cytotoxicity Assay to monitor cytotoxicity in HEK293 cells - 8 hour (AID 1224884). Note: nearly all actives have a fitted effect of over 35% in size. The essentials:
as §1

A short description of experiment [5]: qHTS RealTime-Glo MT Cell Viability Assay in HepG2 cells - 16 hour (AID 1224885). Note: nearly all actives have a fitted effect of over 50% in size. A digest of the protocol: (§3)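 Tox21 10K library screened in qHTS format on HepG2 cells carrying RealTime-Glo reagents. Compounds were added after a 5 h preincubation, and the luminescent signal from continuous culture was measured repeatedly during 40 h treatment.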
Experiment [6] can be described thus: qHTS RealTime-Glo MT Cell Viability Assay in HEK293 cells - 24 hour (AID 1224886). Note: nearly all actives have a fitted effect of over 50% in size. Note: potency is the fitted concentration of half-maximal effect. The essentials:
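Luminescence generated by NanoLuc from substrate produced by living HEK293 cells served as the viability signal. Each value reflects the reading at its stated time point during continuous 40 h compound exposure at 37 C.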
Background: Quantitative high-throughput screening tests each substance at several concentrations.

Experiment [7] is described as follows: A CellTox Green Cytotoxicity Assay to monitor cytotoxicity in HEK293 cells - 16 hour (AID 1224888). Note: nearly all actives have a fitted effect of over 35% in size. A digest of the protocol:
as §1

The nature of experiment [8]: A CellTox Green Cytotoxicity Assay to monitor cytotoxicity in HepG2 cells - 8 hour (AID 1224890). Note: nearly all actives have a fitted effect of over 45% in size. The essentials: as §2
Experiment [9] is described as follows: qHTS assay to identify small molecule antagonists of the estrogen receptor alpha (ER-alpha) signaling pathway using the BG1 cell line in the presence of 0.1 nM 17-beta-estradiol - cell viability counter screen (AID 1259241). Note: nearly all actives have a fitted effect of over 40% in size. Note: potency is the fitted concentration of half-maximal effect. The essentials:
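Cytotoxicity counter-screen: live-cell protease activity measured by fluorescence (30 min reagent step) in the same wells. Cells were VM7Luc4E2 with endogenous ER-alpha and ERE-driven luciferase, treated 22 hr at 37C alongside 0.1 nM 17beta-estradiol final.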

Experiment [10] is described as follows: qHTS assay to identify small molecule antagonists of the androgen receptor (AR) signaling pathway using the MDA cell line in the presence of 0.5 nM R1881 - cell viability counter screen (AID 1259242). Note: nearly all actives have a fitted effect of over 45% in size. Note: potency is the fitted concentration of half-maximal effect. The essentials: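 R1881 at 0.5 nM final stimulated MDA-kb2 cells during 16 hr compound treatment at 37C. Cytotoxicity read: CellTiter-Fluor fluorescence after 30 min.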

Experiment [11] deals with Estrogen receptor (Homo sapiens) (UniProt P03372). Briefly: qHTS assay to identify small molecule antagonists of the estrogen receptor alpha (ER-alpha) signaling pathway using the BG1 cell line in the presence of 0.1 nM 17-beta-estradiol (AID 1259244). Note: nearly all actives have a fitted effect of over 50% in size. A digest of the protocol: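 VM7Luc4E2; 4xERE-luciferase; 0.1 nM E2 final; 22 h co-incubation, 37C; ONE-Glo luminescence after 30 min at room temperature.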

Experiment [12] in a line: qHTS assay to identify small molecule HDAC inhibitors (AID 1259364). Note: potency is the fitted concentration of half-maximal effect.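 Note: wild-type HCT-116 cells with endogenous class I/II HDAC activity; nearly all actives have a fitted effect of over 45% in size.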 The essentials: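 Relative class I and II HDAC activity is taken from the luminogenic signal in HCT-116 cells, with compound exposure 2 hr and reagent development 30 min at room temperature.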
Experiment [13] in a line: qHTS assay to identify small molecule HDAC inhibitors - cell viability counter screen (AID 1259365). A digest of the protocol:
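CellTiter-Glo luminescence (30 min, room temperature) reported viability after a 2 h compound exposure at 37 C. Cells: wild-type HCT-116, 1,500 per well, seeded the night before.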

Experiment [14] can be described thus: qHTS assay to identify small molecule agonists of the sonic hedgehog signaling (Shh) pathway - cell viability counter screen (AID 1259366). Note: nearly all actives have a fitted effect of over 50% in size. Note: potency is the fitted concentration of half-maximal effect. A digest of the protocol:
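Cytotoxicity counter screen: CellTiter-Fluor reagent added after 23 h compound exposure, then 1 h at 37C and fluorescence read. Cells were 3T3 Gli1-Luc, seeded 2,000 per well and dosed 4 h post-plating.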

Experiment [15] is described as follows: qHTS assay to identify small molecule antagonists of the sonic hedgehog signaling (Shh) pathway - cell viability counter screen (AID 1259367). Note: nearly all actives have a fitted effect of over 55% in size. Note: potency is the fitted concentration of half-maximal effect. The essentials: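 Cells: 3T3 Gli1-Luc, 2,000/well, 4 hr pre-incubation. Compounds in DMSO, then conditioned medium. Incubation 24 hr, 37C, 5% CO2. CellTiter-Fluor at 23 hr, 1 hr, fluorescence.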
Experiment [16] can be described thus: qHTS RealTime-Glo MT Cell Viability Assay in HEK293 cells - 0 hour (AID 1224880). Note: top concentration of the series differs between compounds; nearly all actives have a fitted effect of over 45% in size. The essentials: (§4)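 Tox21 screen in HEK293 using RealTime-Glo MT chemistry, with cells and reagent co-dispensed. Luminescence proportional to viable cell number was captured at intervals during 40 h compound exposure at 37 C.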
A short description of experiment [17]: qHTS RealTime-Glo MT Cell Viability Assay in HEK293 cells - 8 hour (AID 1224887). Note: nearly all actives have a fitted effect of over 50% in size. Note: potency is the fitted concentration of half-maximal effect. The essentials: as §4
The nature of experiment [18]: qHTS RealTime-Glo MT Cell Viability Assay in HepG2 cells - 0 hour (AID 1224889). Note: nearly all actives have a fitted effect of over 50% in size. The essentials: as §3
Experiment [19] has as its target Androgen receptor (Homo sapiens) (UniProt P10275). Briefly: qHTS assay to identify small molecule antagonists of the androgen receptor (AR) signaling pathway using the MDA cell line in the presence of 0.5 nM R1881 (AID 1259243). Note: nearly all actives have a fitted effect of over 50% in size. The essentials: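 We exposed MDA-kb2 cells to compounds under 0.5 nM R1881 stimulation for 16 hr at 37C and quantified MMTV-driven luciferase by luminescence.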

Experiment [20] can be described thus: qHTS assay to identify small molecule phospholipidosis (PLD) inducers (AID 1259344; active = well fitted curve in the direction sought with a large enough effect; an effect the other way counts as inactive or inconclusive). The essentials:
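Phospholipidosis is scored by imaging LipidTOX-stained pits in HepG2 cells exposed to compound for 24 h at 37 C; pit counts and integrated intensities per well and per cell serve as outputs.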

Values without a mark were called inactive. Results filed as inconclusive are left out. Active and inactive are the calls of the source. Unless noted, calls come from the whole dose curve; as a rule, active = well fitted curve in the direction sought with a large enough effect in the repeat runs; inconclusive = weak or mixed curves; inactive = no such curve, though single readings can be large; an effect the other way counts as inactive or inconclusive.

Chain of Estrogen receptor (Homo sapiens) (P03372 whole entry, looked up): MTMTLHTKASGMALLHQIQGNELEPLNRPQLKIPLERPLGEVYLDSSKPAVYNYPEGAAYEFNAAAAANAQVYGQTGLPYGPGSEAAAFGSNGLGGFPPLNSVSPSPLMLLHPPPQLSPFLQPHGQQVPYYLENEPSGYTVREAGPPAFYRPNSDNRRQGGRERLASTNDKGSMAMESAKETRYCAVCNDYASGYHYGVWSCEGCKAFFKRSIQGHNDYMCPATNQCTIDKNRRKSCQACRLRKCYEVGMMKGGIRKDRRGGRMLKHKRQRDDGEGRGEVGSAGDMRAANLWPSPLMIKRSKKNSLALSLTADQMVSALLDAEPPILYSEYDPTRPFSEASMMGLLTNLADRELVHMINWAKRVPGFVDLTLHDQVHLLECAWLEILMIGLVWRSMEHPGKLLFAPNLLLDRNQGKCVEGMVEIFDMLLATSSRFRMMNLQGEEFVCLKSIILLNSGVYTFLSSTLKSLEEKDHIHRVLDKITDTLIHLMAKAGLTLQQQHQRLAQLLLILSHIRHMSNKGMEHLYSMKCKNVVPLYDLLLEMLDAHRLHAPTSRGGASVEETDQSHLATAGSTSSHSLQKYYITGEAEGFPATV
Chain of Androgen receptor (Homo sapiens) (P10275 whole entry, looked up): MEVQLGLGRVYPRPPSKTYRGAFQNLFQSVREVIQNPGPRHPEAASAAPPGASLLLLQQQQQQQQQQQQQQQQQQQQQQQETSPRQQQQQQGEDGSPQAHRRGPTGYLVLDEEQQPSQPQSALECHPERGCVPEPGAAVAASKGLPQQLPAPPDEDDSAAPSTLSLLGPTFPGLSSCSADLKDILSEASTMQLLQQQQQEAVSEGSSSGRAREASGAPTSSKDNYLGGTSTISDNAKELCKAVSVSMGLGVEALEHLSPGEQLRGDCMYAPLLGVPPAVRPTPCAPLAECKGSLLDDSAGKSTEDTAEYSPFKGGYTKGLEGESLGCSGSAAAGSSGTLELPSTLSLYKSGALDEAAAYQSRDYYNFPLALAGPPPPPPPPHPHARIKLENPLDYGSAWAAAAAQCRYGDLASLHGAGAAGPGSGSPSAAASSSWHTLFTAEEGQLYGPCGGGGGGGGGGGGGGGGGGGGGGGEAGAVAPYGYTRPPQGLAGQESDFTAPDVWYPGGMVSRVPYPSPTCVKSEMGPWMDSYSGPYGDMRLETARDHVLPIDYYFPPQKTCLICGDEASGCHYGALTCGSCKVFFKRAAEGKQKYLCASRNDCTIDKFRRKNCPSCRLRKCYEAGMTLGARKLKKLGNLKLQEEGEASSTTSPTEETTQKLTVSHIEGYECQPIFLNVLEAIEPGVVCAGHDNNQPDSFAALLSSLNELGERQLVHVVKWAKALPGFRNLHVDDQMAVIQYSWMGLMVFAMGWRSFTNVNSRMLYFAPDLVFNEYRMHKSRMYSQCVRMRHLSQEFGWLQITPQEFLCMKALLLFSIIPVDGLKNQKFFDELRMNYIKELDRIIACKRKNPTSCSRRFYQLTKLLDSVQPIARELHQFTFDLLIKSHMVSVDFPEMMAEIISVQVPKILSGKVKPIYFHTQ

As to `O=C1c2ccccc2C(=O)C1c1ccc2cc(S(=O)(=O)O)cc(S(=O)(=O)O)c2n1`, the Potency entry in experiment [1], in [2], in [3], in experiment [4], in experiment [6] and in experiment [7] was “inactive” throughout. The Potency entry in experiment [8] and in experiment [11] was “inactive” throughout. In addition, the call in experiment [5] and in experiment [13] was inactive. In addition, the Potency in experiment [9] is 58.9 µM (active); in [10] it was 58.9 µM (active); in [12] it was 0.589 µM (active); in experiment [14] it was 29.5 µM (active); in experiment [15], 29.5 µM (active).

`CCCN(C1CCN(C(=O)C2CCNCC2)CC1)[C@@H]1CCc2ccc(OC)cc2C1`: the Potency entry in experiment [16], in experiment [2], in experiment [17], in experiment [18], in [8] and in experiment [9] was “inactive” in each case. Further, the Potency entry in experiment [10], in [19], in experiment [12] and in experiment [15] was “inactive” in each case. Also, the result in experiment [5] and in experiment [13] was inactive.

As for `Cc1ccc(NC(=O)c2ccc(CN3CCN(C)CC3)cc2)cc1Nc1nccc(-c2cccnc2)n1`, the Potency entry in experiment [16], in experiment [1], in experiment [2], in experiment [4], in [7] and in experiment [18] was “inactive” in each case. The Potency result in experiment [8], in experiment [10] and in [12] was “inactive” throughout. Also, the outcome in experiment [5] and in [13] was inactive. The Potency in experiment [6] was 21.3 µM (active).

As for `CC1(COc2ccc(CC3SC(=O)NC3=O)cc2)CCCCC1` (stereo not drawn), the Potency result in [16], in experiment [2], in experiment [3], in experiment [4], in experiment [6] and in [17] was “inactive” each time. The Potency entry in [7], in [18], in experiment [8], in experiment [9], in experiment [10] and in experiment [11] was “inactive” throughout. In addition, the Potency entry in experiment [20], in experiment [12] and in experiment [14] was “inactive” in each case. The molecule was classed as inactive in experiment [5] and in [13].

On to `Oc1ccc(CCNCCCCCCNCCc2ccccc2)cc1O`, for which the Potency entry in [16], in experiment [1], in experiment [2], in experiment [4], in experiment [7] and in experiment [18] was “inactive” in each case. For the same molecule, the Potency result in experiment [8], in experiment [10], in experiment [11], in [20] and in experiment [12] was “inactive” each time. Besides, the molecule was classed as inactive in experiment [5]. Also, the Potency in [6] is 23.9 µM (active); in [14] it was 29.8 µM (active).

Regarding `O=Cc1ccc(Cl)c([N+](=O)[O-])c1`, the Potency entry in [16], in experiment [1], in experiment [2], in experiment [4], in experiment [17] and in [7] was “inactive” throughout. The Potency entry in experiment [18], in experiment [8], in [9], in experiment [10], in experiment [11] and in experiment [12] was “inactive” each time. Also, the Potency entry in experiment [15] is “inactive”. Further, the call in [5] and in [13] was inactive. Besides, the Potency in [14] was 27.3 µM (active).

As for `CC(C)(Cc1c[nH]c2ccccc12)NCC(O)COc1ccccc1C#N` (stereo not drawn), the Potency entry in [16], in experiment [1], in experiment [2], in experiment [4], in [7] and in experiment [18] was “inactive” each time. Besides, the Potency entry in experiment [8], in experiment [9], in experiment [10], in [12] and in [15] was “inactive” throughout. Besides, in experiment [5], the outcome was inactive. Besides, the Potency in experiment [6] was 9.52 µM (active); in experiment [17], 7.56 µM (active).

Take `O=C(N[C@@H](Cc1ccccc1)[C@@H](O)C(=O)N1C[C@@H](O)[C@@H](O)C1)c1cc2cc(Cl)ccc2[nH]1`: the Potency entry in [16], in experiment [1], in experiment [2], in experiment [4], in experiment [17] and in experiment [7] was “inactive” each time. Besides, the Potency result in [18], in experiment [9], in experiment [10], in [11] and in experiment [12] was “inactive” each time. Also, the outcome in experiment [5] and in experiment [13] was inactive.
